M18AAP inhibitor: PfM18AAP enzyme inhibition. inhibition, % at 7.35 µM. actives 1.2% (n = 290,000). recombinant PfM18AAP, H-Glu-NHMec fluorogenic cleavage;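 active means inhibition above the campaign mean inhibition over all tested compounds plus 3 SD, cut at about 28% in these data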;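 further: 0% = plate median of test compound wells and 100% = 2 mM ZnCl2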
Exocytosis inh: blocks lytic granule exocytosis. TALL-104 LAMP-1 surface exposure, flow cytometry; cells stimulated with thapsigargin and PMA. inhibition, % at 10 µM. actives 0.66% (n = 360,000). AID 651702;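 active means inhibition above about 55%, limit read from the data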
Rce1 inh: inhibitors of yeast Ras-converting enzyme; Q03530; yeast membranes, quenched prenylated peptide cleavage fluorescence; calls only; actives 0.27% (n = 290,000);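 active means fall in fluorescence gain of 50% or more versus controls, with final raw signal at or below 3038400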;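 further: plate controls were neutral control wells for no effect and wells lacking membranes for full effect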
Platelet DG rel: platelet dense granule release activity; human platelet-rich plasma, SFLLRN dense granule ATP release, luminescence; inhibition, %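 (compounds screened at 7.5 µM in platelet-rich plasma)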; actives 0.22% (n = 300,000);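 active means mean replicate score, as percent of positive control, at or above 50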
ABHD5 PLIN5 PPI: ABHD5-PLIN5 protein interaction inhibition | Q00G26+Q8WTS1 | Split G. princeps luciferase complementation, luminescence, 4 h | inhibition, % at 4 µM | actives 0.78% (n = 360,000) | AID 602281;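 active means inhibition above the mean inhibition across every tested compound plus 3 SD, cut at about 22% in these data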;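 further: 0% = DMSO only wells and the 100% control is not disclosed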
Target sequence (Q00G26 whole entry, looked up): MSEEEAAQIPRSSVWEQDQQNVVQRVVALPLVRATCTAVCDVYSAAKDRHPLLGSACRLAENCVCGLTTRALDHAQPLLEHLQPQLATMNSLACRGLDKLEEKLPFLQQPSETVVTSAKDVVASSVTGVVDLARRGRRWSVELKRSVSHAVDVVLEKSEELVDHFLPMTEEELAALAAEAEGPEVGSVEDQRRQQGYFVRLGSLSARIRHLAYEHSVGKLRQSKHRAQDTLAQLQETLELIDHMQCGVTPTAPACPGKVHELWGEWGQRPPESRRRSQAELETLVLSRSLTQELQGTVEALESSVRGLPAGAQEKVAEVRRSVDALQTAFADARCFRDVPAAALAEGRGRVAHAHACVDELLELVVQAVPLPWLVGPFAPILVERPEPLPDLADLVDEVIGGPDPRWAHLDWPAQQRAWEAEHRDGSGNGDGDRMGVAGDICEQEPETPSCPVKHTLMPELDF
Target sequence (Q8WTS1 whole entry, looked up): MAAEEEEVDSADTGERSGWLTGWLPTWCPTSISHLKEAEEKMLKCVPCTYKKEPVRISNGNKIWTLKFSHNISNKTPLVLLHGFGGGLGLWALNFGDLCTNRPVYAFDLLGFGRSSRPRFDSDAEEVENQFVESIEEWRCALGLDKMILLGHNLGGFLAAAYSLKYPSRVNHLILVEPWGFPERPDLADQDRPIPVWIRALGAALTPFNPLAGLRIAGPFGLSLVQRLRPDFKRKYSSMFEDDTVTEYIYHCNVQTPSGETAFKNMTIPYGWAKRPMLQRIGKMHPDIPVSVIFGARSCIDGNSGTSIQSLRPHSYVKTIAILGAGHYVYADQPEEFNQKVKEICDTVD
ABHD5-PLIN5 conf: confirmation of human ABHD5-PLIN5 interaction inhibitors; shares compounds with ABHD5 PLIN5 PPI; biochemical ABHD5-PLIN5 interaction, luminescence; inhibition, % at 4 µM; actives 67% (n = 2,200); AID 651612; in the data active means inhibition above about 23%;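 further: 0% = DMSO vehicle wells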
HNF4 counter: counter-screen for ABHD5-PLIN5 inhibitors: HNF4 split-luciferase | AID 651674 | actives 77% (n = 2,200) | inhibition, % at 4 µM | HNF4 dimerization, luminescence, biochemical | shares compounds with ABHD5 PLIN5 PPI;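 active means mean inhibition across replicate wells exceeding the computed hit threshold, cut at about 13% in these data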;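 further: light from luciferase halves that rejoin when HNF4 fusion proteins dimerize; 0% = DMSO only wells and the 100% control is not given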
* hit, by the source's call; i = inactive; x = not tested or not shown. A selection: hits, their analogues and other compounds. The true share with any hit is near 2.6%.

SMILES	M18AAP inhibitor	Exocytosis inh	Rce1 inh	Platelet DG rel	ABHD5 PLIN5 PPI	ABHD5-PLIN5 conf	HNF4 counter
Cc1cc(C)cc(NC(=O)c2ccc(S(=O)(=O)NCc3cccnc3)cc2)c1	0	8	i	2	-8	x	x
COc1ccccc1/C=C/C=N/n1c(-c2cc(-c3ccccc3)n[nH]2)n[nH]c1=S	17	3	x	-4	-12	x	x
COC1=CC(=O)C(C2CC(=O)c3c(O)cc(O)cc3O2)=CC1=O (stereo not given)	x	67*	x	x	29*	82*	93*
Cn1cnnc1Sc1ccc(/C=C/C(=O)c2ccc(O)cc2)cc1[N+](=O)[O-]	25	-2	i	6	64*	87*	87*
CC[C@@H]1[C@H]2CCCC(=O)N3CC[C@@H](C[C@H]1O)[C@@H]23	x	1	i	-3	-9	x	x
CCCCn1c(=O)[nH]c(=O)c2c1nc(-c1cc(Br)ccc1OC)n2C	-3	11	i	-2	-4	x	x
N#CC1=C(N)SC(N)=C(C#N)C1CCc1ccccc1	9	8	i	-3	-7	x	x
COc1ccc(C(NC(=O)/C=C/c2ccco2)c2ccc(OC)cc2)cc1	-17	0	i	-2	25*	66*	46*
Cc1scc(C(=O)NCc2ccco2)c1-c1ccccc1	11	-8	i	-9	28*	23*	22*
COc1ccccc1C=NN1C(=O)CSC1=S	x	4	x	x	-18	x	x
CN(C)c1ccc(/C=C/c2cccc[n+]2[O-])cc1	13	-7	x	-1	1	x	x
O=C(NNC(=O)C1CC1)c1ccccc1[N+](=O)[O-]	1	4	i	x	32*	8	7
COc1ccc(/C(N)=N/OC(=O)CC2CCCCC2)cc1OC	2	0	i	-7	-9	x	x
Cc1nnc(Cn2cnc3c2c(=O)n(C)c(=O)n3C)o1	-10	2	i	-5	-6	x	x
O=C1OC2(CCCCC2)OC(=O)C1=CNc1ccc2c(c1)OCO2	0	5	i	2	-9	x	x
CN(C)CCN(Cc1ccco1)c1ccccn1	x	-2	x	x	46*	35*	0
COCc1cc(CNC(=O)C2CCC(=O)N(Cc3ccccc3OC)C2)[nH]n1 (stereo not given)	-7	2	i	-1	24*	-1	-2
CC[C@@]12C(=O)N(c3ccccc3)C(=O)N1[C@H](c1ccc(OC)cc1)[C@@H]1C(=O)N(C(C)(C)C)C(=O)[C@@H]12	x	2	i	-5	4	x	x
CCOC(=O)/C(=C/c1c(C)n(C)c2ccc([N+](=O)[O-])cc12)C(C)=O	7	2	i	9	46*	83*	76*
COc1cccc(NC(=O)C2CCN(C(=O)[C@@H]3Cc4ccccc4CN3C(=O)OC(C)(C)C)CC2)c1	-9	3	i	-2	9	x	x
N#CC(C#N)=C1C=CC=CN1/C(=C\c1ccco1)C(=O)c1ccccc1	-56	45	x	x	54*	102*	110*
CC1=NN(c2ccccc2)C(=O)/C1=C/c1cccs1	18	-1	i	-4	-12	x	x
C=CCn1c(SCC(=O)NCC2CCCO2)nc2scc(-c3ccco3)c2c1=O (stereo not given)	-13	-4	i	6	34*	34*	82*
CC(=O)Nc1ccc2c(c1)Cc1cc(N3C(=O)C=CC3=O)ccc1-2	x	46	x	x	35*	45*	104*
Cc1ccc(-c2nc(N/N=C/c3cccc([N+](=O)[O-])c3)c3ccccc3n2)cc1	12	5	x	16	-2	x	x
SMILES	M18AAP inhibitor	Exocytosis inh	Rce1 inh	Platelet DG rel	ABHD5 PLIN5 PPI	ABHD5-PLIN5 conf	HNF4 counter
CC(O)/C=C/c1ccc2ccccc2n1 (stereo not given)	2	10	i	-11	24*	23*	26*
COc1cc(NC(=O)CSc2nc3[nH]ncc3c(=O)n2-c2ccccc2)cc(OC)c1OC	x	-1	x	x	-8	x	x
COc1ccc(N(CC(=O)NCc2ccc3c(c2)OCO3)S(=O)(=O)c2ccccc2[N+](=O)[O-])c(OC)c1	-13	1	i	0	-7	x	x
C=C1C(=O)OC2C1CCC(C)C1C=CC(=O)C12C (stereo not given)	x	-4	x	x	12	x	x
COc1ccc(C(=O)N/C(=C/c2cccs2)c2nc3ccccc3[nH]2)cc1OC	3	-5	i	11	2	x	x
CC(/C=N/N1CCN(c2ccccc2)CC1)=C\c1ccccc1	-1	-10	i	12	-5	x	x
CC[n+]1c(/C=C2\Sc3ccccc3N2C)ccc2cccc(C)c21	1	68*	i	1	24*	23*	26*
Clc1ccc2nc(-c3ccccc3)c(Cc3ccsc3)n2c1	x	-3	x	x	1	x	x
Cc1ccc(/C=C/C(=O)Nc2ccc(S(N)(=O)=O)cc2)o1	-12	-2	i	3	36*	64*	81*
COc1cc(/C=C2\COC/C(=C\c3ccc(O)c(OC)c3)C2=O)ccc1O	11	64*	i	-16	54*	90*	84*
O=C(COc1cccnc1[N+](=O)[O-])N1N=C(c2ccc(Cl)cc2)CC1c1ccco1 (stereo not given)	4	0	i	0	5	x	x
CN(C)CCCN(C(=O)c1ccco1)c1nc2ccc(Br)cc2s1	-12	-1	i	-18	25*	17	7
CCc1ccccc1NC(=O)c1ccc2nc(N3CCOCC3)sc2c1	-1	-7	i	-20	-6	x	x
O=c1[nH][nH]c2c1[C@H](c1ccc(Cl)cc1)O[C@H](C1CC1)C2	x	13	x	x	23*	38*	25*
Cc1cccc(CS(=O)(=O)c2ncc(Cl)c(C(=O)Nc3c(C)cccc3C)n2)c1	-76	55	i	4	75*	89*	107*
CC(=O)NCCc1ccc(S(=O)(=O)NCc2ccc3c(c2)OCO3)cc1	3	0	i	-5	1	x	x
O=C(C=Cc1ccccc1)c1ccc([N+](=O)[O-])cc1	x	-2	x	x	67*	95*	91*
COC(=O)C1=C(O)/C(=C\c2ccc(CNS(=O)(=O)c3ccc(Cl)cc3)o2)N=C1C	-15	3	i	3	32*	29*	39*
C/C(CC(=O)NC1CCCCCC1)=N\NC(=O)c1cnccn1	8	-1	i	1	2	x	x
O=C(/C=C/c1cccc(O)c1)c1cccnc1	11	0	i	-5	47*	70*	64*
C/C=C/C=C/C(=O)[C@@H]1[C@@H]([C@]2(C)OC(=O)C(C)=C2O)[C@H]2/C(=C(O)/C=C/C=C/C)C(=O)[C@]1(C)C(=O)C2(C)O (stereo not given in full)	x	-6	i	-2	35*	44*	25*
